Records with an inconclusive call do not appear. Calls come from the whole dose curve; as a rule, active = well fitted curve in either direction with a large enough effect (not every such curve was filed as active); inconclusive = small, poorly fitted or top-dose-only effect, or another doubt; inactive = flat fitted curve, though single readings scatter.
Experiment: Stat Signaling Pathway (AID 446);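 note: ME-180 cervical cancer cells given 40 pM IL-6 alongside compound; SIE-controlled beta-lactamase reporter measured as 460/530 nm FRET emission ratio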
Conditions: ME-180 (cervical carcinoma) SIE beta-lactamase reporter, IL-6 stimulated, 5 h; at 17.2 µM (top of the series) unless noted
Method in brief: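 Normalization used AC90 stimulation (300 pM IL-6) and AC90 inhibition (125 nM pan-JAK inhibitor at 40 pM IL-6). The underlying signal is SIE-driven beta-lactamase in ME-180 cells after 5 h IL-6 exposure with compound.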
% is set by controls: 0 for no effect and ±100 for the full control effect.

activity, negative = inhibition, inactive:
CC(=NC1CCCC1)c1c(C)[nH]n(-c2nc3ccccc3s2)c1=O -8.78%
Cc1ccc(-c2nnc(-c3ccccc3)o2)cc1Br 27.2%
C[C@H](O)[C@@H]1C(=O)N2C(C(=O)O)=C(SCCN=CN)C[C@@H]12 -2.21%
Cc1ccc(OCc2nnc(NC(=O)c3ccco3)s2)c(C)c1 -14.8%
CCOC(=O)C1CCN(c2nc3ccccc3nc2C(C#N)C(=O)OC(C)C)CC1 (stereo not drawn) -8.74%
COC(=O)[C@@H](NC(=O)c1cc(-c2ccccc2)nc2ccccc12)c1ccccc1 1.95% [at 38 µM]
O=C(O)C1CC=CCC1C(=O)N1CCN(c2nc(-c3ccccc3)c3ccccc3n2)CC1 (stereo not drawn) 9.49%
OC1(C2(O)CC(c3ccccc3)ON2)CCCCC1 (stereo not drawn) -6.74%
COCCCNc1nc2c(c(=O)[nH]c(=O)n2C)n1CC(O)COc1ccccc1 (stereo not drawn) -9.93%
CN(C)C/C(Cl)=C(\Cl)c1ccccc1 -22.6%
CC[C@]1(O)C[C@H]2CN(CCc3c([nH]c4ccccc34)[C@](C(=O)OC)(c3cc4c(cc3OC)N(C)[C@@H]3[C@](O)(C(=O)OC)[C@H](OC(C)=O)[C@]5(CC)C=CCN6CC[C@]43[C@@H]65)C2)C1 -18.9% [at 38 µM]
C=CCNc1nc(N2CCOCC2)c(C#N)c2c1CN(C)CC2 2.07%
COc1ccc(OCC(O)Cn2c(Nc3cccc(C)c3)nc3c2c(=O)n(C)c(=O)n3C)cc1 (stereo not drawn) -15.9%
CCCCC(=O)c1c(C)cc(C)[nH]c1=O 1.99%
CSc1ccccc1NC(=O)c1c(Br)cnn1C 1.88%
C=CCOC(=O)C1=C(C)NC(SCC(=O)N(CC)CC)=C(C#N)C1c1ccccc1 (stereo not drawn) -2.74%
Cc1nc(NCCN)c(C#N)c2c1COC(C)(C)C2 7.79%
O=C(NC1(C(F)(F)F)C(=O)Nc2c1c(=O)[nH]c(=O)n2Cc1ccco1)C1CCCCC1 (stereo not drawn) -2.02%
C=CCn1c(=S)[nH]c2nc3c(cc2c1=O)COC(C)(C)C3 3.02%
CN1CCc2cc(O)c(O)cc2[C@H](c2ccccc2)C1 -12.3% [at 38 µM]
COc1ccc(-c2nn3c(C4CCCCC4)nnc3s2)cc1OC 16.5%
COc1ccc(C(=O)N/C(N)=N/c2nc3ccccc3o2)cc1 -5.99%
CCOC(=O)C1=C(C)N=C2SC(C)C(=O)N2C1c1ccc(C(=O)OC)cc1 (stereo not drawn) -8.28%
O=C(/C=C\c1ccc(O)cc1)c1ccc(O)cc1O 25.4% [at 38 µM]
CC1(C)Cc2c(c(-c3ccccc3)[nH]c(=O)c2C#N)CS1 -8.62%
c1ccc(-c2nc(NCC3CCCO3)c3ccccc3n2)nc1 (stereo not drawn) -6.67%
CCOC(=O)C1/C(=N\O)CC(C)(O)C(C(=O)OCC)C1c1ccc(OC)c(OC)c1 (stereo not drawn) 0.164%
Cn1c2ccccc2c2nn(-c3ccccc3)c(=O)cc21 6.09%
COC(=O)c1sc(NC(=O)c2oc3ccccc3c2C)nc1C 18.1%
FC(F)(F)c1cc(CO[C@@H]2CCCN[C@H]2c2ccccc2)cc(C(F)(F)F)c1 -14.5% [at 38 µM]
Cc1cc(C)c(C#N)c(SCC(=O)N2CCN(Cc3ccccc3)CC2)n1 11.8%
COc1ccc(NC(=O)CSC2=C(C#N)C(c3ccco3)C3=C(CCCC3=O)N2)c(OC)c1 (stereo not drawn) -8.16%
CCCOc1ccccc1C(=O)NCCCC(=O)O 8.1%
COc1cc([C@H]2c3cc4c(cc3[C@@H](O[C@H]3O[C@H]5CO[C@@H](C)O[C@H]5[C@@H](O)[C@@H]3O)[C@@H]3COC(=O)[C@H]23)OCO4)cc(OC)c1O -20.6%
Cc1cc(C)c(-n2c(O)c(C=NCCN3CCOCC3)c(=O)[nH]c2=O)c(C)c1 4.18%
CCOC(=O)c1c(-c2cccs2)csc1NC(=O)c1ccncc1 1.61%
Nc1nnc(Cc2ccc(Cl)c(Cl)c2)s1 4.97%
CCCCCOc1ccc(Cl)cc1CN1CCOCC1 4.37%
